Among all 640,000 compounds or so, about 9,300 (1.5%) were called active. Rule as the data show it: active = inhibition above about 32%; inactive = the rest. Only a selection was taken, and actives are over-represented in it overall.

Broadly, the inhibition is the drop in the measured response relative to a control, in per cent.

The nature of the test: TEAD-YAP interaction inhibition, primary screen, TEAD-YAP interaction inhibitor project, luminescence, HEK-TIYL cells (AID 1259422).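 Also: 0% = median of test compound wells and 100% = reference inhibitor wells.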 The settings on record: TEAD-Gal4/YAP UAS-luciferase luminescence, at 9.12 µM, active compounds read high.
As to `Cc1ccc(Cc2cnc(NC(=O)CCl)s2)cc1`, the inhibition is 24.8% (inactive).

For the molecule `CC1CCCN(C(=O)Cn2c(=O)oc3ccccc32)C1` (stereo unspecified), the inhibition is 7.96% (inactive).

On to `Cc1cccc(CC(=O)Nc2cnn(-c3cccc(C(=O)N(C)Cc4ccon4)c3)c2)c1`, for which the inhibition is 8.24% (inactive).

Consider `Cn1nnnc1-c1ccc(Nc2nccc(-c3ccc(N4CCC(O)CC4)c(C#N)c3)n2)cc1`, for which the inhibition was 37.5% (active).

As to `Cc1ccc(-c2nn3cc(-c4ccccc4)c4c3n2CCCC4)cc1`, the inhibition was -4.85% (inactive).

`O=C(Oc1ccc2c(c1)C(=O)c1cc(OC(=O)c3cccnc3)ccc1-2)c1cccnc1`: the inhibition was -14.7% (inactive).

Regarding `O=C(CN1C(=O)c2ccccc2S1(=O)=O)N1CCN(Cc2ccccc2)CC1`, the inhibition was -9.54% (inactive).

In the case of `O=c1c2ccccc2ncn1CCCCOc1ccccc1F`, the inhibition is 5.72% (inactive).

Regarding `O=C1/C(=C/c2cccnc2)Oc2cc(OC(=O)C3CC3)ccc21`, the inhibition is 33.5% (active).

Take `Cc1ccc(-c2cc(C(=O)Nc3ccc(Br)cc3Br)c3ccccc3n2)o1`: the inhibition was -7.27% (inactive).

Consider `COc1ccccc1NC(=O)Nc1nnc(CSCc2ccc(F)cc2)s1`, for which the inhibition is 11.6% (inactive).

In the case of `COc1ccc(C2CC(=O)NC3=C2C(=O)CC(c2ccccc2Cl)C3)cc1` (stereo unspecified), the inhibition is 6.64% (inactive).

`O=C(NCCc1ccc(Cl)cc1)c1ccc2c(=O)n(CCc3ccccc3)c(=S)[nH]c2c1`: the inhibition was 6.42% (inactive).

For `CC(=O)c1c(C)oc2c1cc(NS(=O)(=O)c1cccc3cccnc13)c1ccccc12`, the inhibition is -0.78% (inactive).

`CC(=O)Nc1ccc(Nc2ncnc3nc(-c4c(C)noc4C)[nH]c23)cc1`: the inhibition was -7.16% (inactive).

`COC(=O)C(NNc1ccccc1C)(NC(=O)c1ccc(Cl)cc1)C(F)(F)F` (stereo unspecified): the inhibition was -4.69% (inactive).

For `Cc1ccc(NC(=O)/C(=C/c2ccc(Cl)cc2)NC(=O)c2ccco2)cc1`, the inhibition is -3.43% (inactive).

As for `O=C(N/N=C/c1ccc2c(c1)OCO2)c1cc(O)c(O)c(O)c1`, the inhibition was 9.47% (inactive).

In the case of `CCS(=O)(=O)Nc1cccc(N2CCC(NCCn3nc(C)cc3C)CC2)c1`, the inhibition is 2.36% (inactive).

Take `CC1=C(C(=O)OCC2CCCO2)C(c2cccs2)C2=C(CC(c3cccs3)CC2=O)N1` (stereo unspecified): the inhibition is 9.36% (inactive).

As for `COCCNc1cc(-c2ccc(F)cc2)nc(C)n1`, the inhibition was -31.9% (inactive).

As to `COc1ccccc1Nc1ncnc2c1cnn2-c1ccc(C)cc1`, the inhibition was -73% (inactive).

On to `CC(C#N)OC(=O)c1ccc(N2CC(O)=C(c3nc4ccccc4s3)C2=N)cc1` (stereo unspecified), for which the inhibition is 5.73% (inactive).

With `Cc1ccc(S(=O)(=O)N2CCCCC2CCNC(=O)C(=O)NCCO)cc1` (stereo unspecified), the inhibition was -1.73% (inactive).

As for `CCc1ccc(OCC(=O)Nc2nc(C)c(C)s2)c(Br)c1`, the inhibition was 77.7% (active).

Turning to `Cc1ccc(-n2ncc(C(=O)O)c2-n2cccc2)cc1`, the inhibition was 1.07% (inactive).

`COc1ccc(OCC(=O)c2ccc(F)cc2)c(C#N)c1`: the inhibition was -65.6% (inactive).

Consider `CCOc1ccccc1Nc1nnc(Cc2ccc(OC)cc2)c(=O)[nH]1`, for which the inhibition is 3.03% (inactive).

Consider `Cc1cccc(NC(=O)CC(C)(C)C)n1`, for which the inhibition was -13.5% (inactive).

As for `C/C(=C\c1ccccc1)C(=O)Nc1ccccc1C(=O)O`, the inhibition was 36.6% (active).

Take `COc1ccc(C(=O)Nc2nc(C(C)(C)C)cs2)c(OC)c1`: the inhibition is -70.6% (inactive).

As for `Cc1cc(Nc2nc3ccccc3n3nnnc23)n(-c2ccc([N+](=O)[O-])cc2)n1`, the inhibition is 29.3% (inactive).

Turning to `CC1CCc2c(sc(NC(=O)c3ccccc3F)c2C(=O)N2CCOCC2)C1` (stereo unspecified), the inhibition was -2.16% (inactive).

As for `Cc1cc(Cl)cc(Cl)c1OCCOCCN(C)CCO`, the inhibition was 3.38% (inactive).

Turning to `c1cncc(Nc2nccc(Nc3ccc(N4CCOCC4)cc3)n2)c1`, the inhibition is 2.14% (inactive).

For the molecule `O=c1c(-c2ccccc2)[n+]([O-])c2ccccc2n1OCc1ccccc1Cl`, the inhibition is -9.42% (inactive).

Regarding `CCC(C)c1ccccc1NC(=O)CN(C)CC(=O)Nc1ccccc1SC` (stereo unspecified), the inhibition is 36.5% (active).

Consider `N#C/C=C(/CC(O)(c1nc2ccccc2s1)C(F)(F)F)N1CCCC1` (stereo unspecified), for which the inhibition was 2.12% (inactive).

As for `CCCCCCn1c(NNC=O)nc2c1c(=O)[nH]c(=O)n2C`, the inhibition was 5.98% (inactive).

Regarding `CCOc1ccc(-c2c(C#N)c(N)nc(OC)c2C#N)cc1`, the inhibition was -17.1% (inactive).

`COc1cccc(C=Nc2ccc(N)c(Cl)c2)c1O`: the inhibition is 6.6% (inactive).

Regarding `O=c1oc2ccccc2cc1-c1nnc(-c2ccccc2)o1`, the inhibition was -51.9% (inactive).

In the case of `CC1=C(C#N)C(c2ccccc2Br)C2=C(CC(c3ccccc3)CC2=O)N1` (stereo unspecified), the inhibition is 37.1% (active).

In the case of `CCc1nc2sc(C(c3ccc(F)cc3)N3CCCC3)c(O)n2n1` (stereo unspecified), the inhibition is -0.93% (inactive).

Turning to `O=C(/C=C/c1ccc2c(c1)OCCO2)c1ccc(O)cc1`, the inhibition is 63.9% (active).

In the case of `CN(C)c1nc(N)nc(CSc2ccccn2)n1`, the inhibition was -4.14% (inactive).

As to `O=C(NN1CC(C(=O)OCc2ccc([N+](=O)[O-])cc2)CC1=O)c1ccccc1` (stereo unspecified), the inhibition is 5.91% (inactive).

In the case of `COc1ccc(C(=O)NCC(=O)NNc2ncnc(N)c2[N+](=O)[O-])c(OC)c1`, the inhibition was 11.1% (inactive).

For the molecule `CCOC(=O)C1CCN(Cc2cccc([N+](=O)[O-])c2)CC1`, the inhibition was -8.78% (inactive).

For the molecule `Cc1ccc(/C=C/C(=O)N2CCN(c3ccc([N+](=O)[O-])cc3)CC2)cc1`, the inhibition is 2.02% (inactive).

As for `CN(CCC#N)C(=O)Cn1ncc2c1-c1ccccc1OC2`, the inhibition is 4.76% (inactive).

Consider `Cc1cc(C)c(NC(=O)c2c(Cl)nc(C)c(Cl)c2C)c(C)c1`, for which the inhibition is -2.91% (inactive).

For `COc1ccc(-c2nc(NCCN3CCOCC3)c3ncn(-c4ccccc4)c3n2)cn1`, the inhibition was 59.2% (active).

Consider `CCCCC(=O)NC(c1ccc(OC)c(OC)c1)c1ccc2cccnc2c1O` (stereo unspecified), for which the inhibition was 89.2% (active).

In the case of `COc1cccc(OC)c1C(=O)N1CCN(c2cccc(C)c2C)CC1`, the inhibition was 4.01% (inactive).

Turning to `COC1CCN(c2ncn(-c3ccc(Nc4nccc(-c5cncc(N6CCOCC6)c5)n4)cc3)n2)CC1`, the inhibition was 51.5% (active).

As for `Cc1ccccc1C1=NN2C(=N)/C(=C/c3c(C)nn(-c4ccccc4)c3Cl)C(=O)N=C2S1`, the inhibition is -14.8% (inactive).

Turning to `O=C1C(Nc2ccc(O)cc2)=C(n2nnc3ccccc32)C(=O)c2ccccc21`, the inhibition is 27.1% (inactive).

For `CCOC(=O)c1cnc2c(Cl)c(Cl)ccc2c1NCCOC(=O)c1cccnc1`, the inhibition is 0.48% (inactive).

For `O=C(N/N=C\c1ccc([N+](=O)[O-])c(O)c1)c1ccc2c(c1)OCO2`, the inhibition is 42.6% (active).

Turning to `CCn1c(N2CCC(C(=O)NCCc3ccc(O)cc3)CC2)nc2ccccc21`, the inhibition is 4.47% (inactive).

With `Cc1ccc(S(=O)(=O)Nc2ccc3oc(C)c(C(=O)NN)c3c2)cc1`, the inhibition is 10.1% (inactive).

Turning to `Cc1c(/C=N\Nc2ccc([N+](=O)[O-])cc2)c2ccccc2n1C`, the inhibition is 12.8% (inactive).

In the case of `Cn1cc(-c2ccc3cnc(Nc4ccc(-n5cnc(N6CCOCC6)n5)cc4)nc3c2-c2cnn(C)c2)cn1`, the inhibition was 88.5% (active).

Take `COc1cccc(C2=CC(c3cccc(OC)c3)n3ncnc3N2)c1` (stereo unspecified): the inhibition is 39.1% (active).

Regarding `CCn1cc(CN[C@H]2C[C@H]3C(=O)N[C@@H](Cc4ccc(O)cc4)C(=O)N3C2)c(C)n1`, the inhibition is 9.24% (inactive).

Turning to `CC(=O)Nc1ccc(Nc2nc(N3CCN(c4ccccn4)CC3)nc3c2ncn3-c2ccsc2)cc1`, the inhibition is 19.9% (inactive).

Turning to `CCOC(=O)c1ccc(Nc2c(-c3ccccc3)c(=O)c2=O)cc1`, the inhibition was -7.89% (inactive).

In the case of `O=C(CSc1nc2ccccc2s1)NNC(=O)C1CCCO1` (stereo unspecified), the inhibition was 1.6% (inactive).

For `CC[N+]1=C(C)C(C)(C)c2cc(-c3ccccc3)ccc21`, the inhibition was 25.8% (inactive).

Regarding `Cc1ccc(NC(=O)c2cc(S(=O)(=O)N3CCN(c4cccc(Cl)c4)CC3)ccc2F)cc1F`, the inhibition is -4.95% (inactive).

For `Clc1ccc(CN2CCN(/N=C/c3c(Cl)nc4ccccn34)CC2)cc1`, the inhibition is 35.3% (active).

Consider `COc1ccc(Cl)cc1NC(=S)NC(C)c1ccncc1` (stereo unspecified), for which the inhibition is 2.52% (inactive).

For the molecule `O=C(O)c1cc(N=Cc2cc(Br)cc(Cl)c2O)ccc1O`, the inhibition is -2.5% (inactive).

As to `COc1ccc(C)cc1S(=O)(=O)N1CCN(c2cc(-n3ccnc3C)ncn2)CC1`, the inhibition is 41.4% (active).

With `COc1cccc(C2(NC(=O)CN3C(=O)NC4C3N(C)C(=O)N4C)CCCC2)c1` (stereo unspecified), the inhibition is 4.87% (inactive).

For the molecule `COc1ccc(C2CC(C(F)(F)F)n3ncc(C(=O)NCc4cccs4)c3N2)cc1OC` (stereo unspecified), the inhibition is -29.4% (inactive).

Consider `Clc1nc(NCCN2CCOCC2)c2ncn(-c3ccccc3)c2n1`, for which the inhibition is -5.11% (inactive).

`Cc1cccc(N(CC(O)c2ccccc2)S(=O)(=O)c2ccc3c(c2)OCCO3)c1` (stereo unspecified): the inhibition was 2.94% (inactive).

With `CNC(=O)c1cc(F)ccc1Nc1cc(Nc2ccc3nc[nH]c3c2)ncc1C(F)(F)F`, the inhibition is -9.89% (inactive).

On to `COc1ccc(-n2c(C)cc(C(=O)COC(=O)COc3ccccc3C=O)c2C)cc1`, for which the inhibition is 5.99% (inactive).

Regarding `COc1cc(C(=O)N/N=C/c2c(Cl)[nH]c(=O)n2-c2ccccc2)cc(OC)c1OC`, the inhibition is 72.6% (active).

As for `c1c2c(cc3sc(N4CCCCC4)nc13)OCCO2`, the inhibition was 80.9% (active).

As for `c1ccc(Cc2nn3c(Cn4cnc5ccccc54)nnc3s2)cc1`, the inhibition is 6.31% (inactive).

Regarding `Cc1ccc(-c2cc(C(=O)OCC(C)C)c3cccc(C)c3n2)cc1`, the inhibition is 3.59% (inactive).

Take `Nc1c(C(=O)c2ccc(Cl)cc2)sc2nc3c(cc12)CCCCCC3`: the inhibition is -9.12% (inactive).

For the molecule `OC1CCN(c2ccc(Nc3nccc(-c4cc(N5CCOCC5)cc(C(F)(F)F)c4)n3)cc2)CC1`, the inhibition is 31.8% (inactive).

`CN(c1ncnc2c1nc1n2CCCCC1)C1CCCCC1`: the inhibition was -48% (inactive).

Turning to `Cc1ccc(-c2csc(Nc3ccccc3)n2)c(C)c1`, the inhibition was -65% (inactive).

In the case of `COc1cc(C(=O)Nc2ncc(Cc3ccccc3Cl)s2)cc(OC)c1OC`, the inhibition was 57.5% (active).

Consider `CC1CC(=O)Nc2ccccc2N1C(=O)Cc1ccc(Cl)cc1` (stereo unspecified), for which the inhibition is -16.4% (inactive).

Turning to `CCCCSc1nnc(NC(=O)C2CC2)s1`, the inhibition was -17.5% (inactive).

As for `C=CCn1c(NCCCN(C)C)cc(=O)n(C)c1=O`, the inhibition is 1.12% (inactive).

Consider `Cc1nnc(NC(=O)CSc2nc3ccccc3cc2C#N)s1`, for which the inhibition is -10.2% (inactive).

`COc1ccc(Nc2ncnc3c2cnn3-c2ccc(OC)cc2)cc1`: the inhibition is -19.6% (inactive).

On to `COCCNCC(=O)Nc1cccc2ccccc12`, for which the inhibition is 8.26% (inactive).

Values taken from PubChem BioAssay AID1259422 (The Scripps Research Institute Molecular Screening Center, 2018).
